An excerpt weighted towards active compounds, which were near 11% of everything screened.
JMJD2A Tudor – qHTS Assay for Inhibitors of JMJD2A-Tudor Domain; Lysine-specific demethylase 4A (Homo sapiens), O75164; AlphaScreen JMJD2A-Tudor / H3K4me3 peptide binding; Potency, µM (titrated, usually from 114 µM), inactives show at the highest dose activity change, negative = inhibition, usual class: inhibitors; 390,000 compounds, 4.4% hits; AID 504339, 2011; also: % is scaled to controls: 0 for no effect and ±100 for the full control effect; nearly all actives have a fitted effect of over 50% in size
BAZ2B block – qHTS Assay for Inhibitors of BAZ2B; Potency, µM (titrated, usually from 114 µM), for the others: at the highest dose activity change, negative = inhibition, usual class: inhibitors; 360,000 compounds, 4.4% hits; AlphaScreen BAZ2B-H3K14Ac peptide displacement; also: % is scaled to controls: 0 for no effect and ±100 for the full control effect; nearly all actives have a fitted effect of over 60% in size
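Compounds, titrated to a top concentration of 110 uM, were incubated 30 min at room temperature with preformed BAZ2B/acetyl-K14 H3 peptide complex (50 nM each). Proximity signal was measured by AlphaScreen after 20 min with beads.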
HP1b chromo inh – HTS for Inhibitors of HP1-beta Chromodomain Interactions with Methylated Histone Tails. Chromobox protein homolog 1 (Homo sapiens), P83916. AlphaScreen HP1-beta / biotin-H3K9me3 peptide binding. 390,000 compounds, 0.56% hits. AID 540317, 2011. Potency, µM (top dose mostly 114 µM), for inactives: at the highest dose activity change, negative = inhibition, usual class: inhibitors; also: nearly all actives have a fitted effect of over 70% in size
Target sequence (P83916 whole entry, looked up): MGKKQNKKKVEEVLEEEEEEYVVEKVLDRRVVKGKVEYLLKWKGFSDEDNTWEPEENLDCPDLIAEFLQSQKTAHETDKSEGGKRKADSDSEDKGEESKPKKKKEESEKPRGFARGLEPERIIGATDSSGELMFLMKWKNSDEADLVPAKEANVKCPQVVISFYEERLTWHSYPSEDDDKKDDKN
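AlphaScreen: HP1-beta (50 nM) preformed 30 min with biotin-H3(1-18)K9me3 peptide (50 nM) in PBS pH 7.4, 0.01% Tween-20. Compound added for 30 min at RT, then streptavidin donor/nickel chelate acceptor beads (10 ug/mL) for 30 min.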
G9a block – qHTS Assay for Inhibitors of Histone Lysine Methyltransferase G9a; G9a H3K9 monomethylation, AlphaScreen, 2 h; Potency, µM (series often up to 102 µM), inactives show at the top dose activity, negative = inhibition, actives largely listed as inhibitors; 350,000 compounds, 8.8% hits; AID 504332, 2011; also: % is scaled to controls: 0 for no effect and ±100 for the full control effect; nearly all actives have a fitted effect of over 75% in size
Target sequence (Q96KQ7 913-1193 limits assumed): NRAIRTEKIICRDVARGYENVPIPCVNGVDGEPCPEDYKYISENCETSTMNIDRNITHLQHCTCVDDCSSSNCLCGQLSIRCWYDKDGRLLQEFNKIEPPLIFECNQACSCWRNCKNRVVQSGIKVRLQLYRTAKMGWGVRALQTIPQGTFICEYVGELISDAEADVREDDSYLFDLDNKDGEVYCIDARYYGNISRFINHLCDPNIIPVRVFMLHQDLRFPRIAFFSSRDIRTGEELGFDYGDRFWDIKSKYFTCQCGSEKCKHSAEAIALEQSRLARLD
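Using a bead-based AlphaScreen, monomethylated H3K9 product from 2 h room-temperature reactions (G9a 20 nM, peptide 500 nM, SAM 20 uM) was detected with 0.5 ug/mL rabbit anti-H3K9me1 antibody.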
L3MBTL1 block – qHTS Assay for the Inhibitors of L3MBTL1; Lethal(3)malignant brain tumor-like protein 1 (Homo sapiens), Q9Y468; AlphaScreen L3MBTL1–H3K9me1 peptide binding; Potency, µM (doses to about 57.1 µM), inactives show at the highest dose activity, negative = inhibition, hits mostly inhibitors; 230,000 compounds, 0.66% hits; AID 485360, 2010; also: % is scaled to controls: 0 for no effect and ±100 for the full control effect; nearly all actives have a fitted effect of over 60% in size
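Read-out is AlphaScreen signal from streptavidin donor and nickel chelate acceptor beads (10 ug/mL final each) bridging L3MBTL1 (50 nM) and biotinylated K9-monomethylated H3(1-15) peptide (75 nM), after 30 min compound exposure at room temperature.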
* hit, by the source's call; ? = inconclusive; nt = no result given; [ ] = remark or other dose. Calls follow the shape of the dose curve; as a rule, active = well fitted inhibition curve with a large enough effect; inconclusive = small, poorly fitted or top-dose-only effect; inactive = no such curve, though single readings can be large or run the other way. Potency is read from the fitted curve at half-maximal effect.

SMILES	JMJD2A Tudor	BAZ2B block	HP1b chromo inh	G9a block	L3MBTL1 block
CC(C)Nc1nc(NC(C)C)nc(SCC(N)=O)n1	-13%	-5%	-12%	31%[12.7 µM]	3%
Cc1ccc(-c2nc3ccccc3[nH]2)s1	-2%	-3%	54%	7.9µM*	-9%
Nc1ccc(S(=O)(=O)NCc2ccccn2)cc1	-5%	-1%	69%	11%[2.33 µM]	nt
O=C(CSc1cccc2cccnc12)N/N=C/c1cccc(O)c1	-14%	-1%	31%	3%	-2%
C#CCOCCOCCOCCNc1nc(N2CCN(C(=O)[C@H](CCC(=O)O)n3cc(C(N)CO)nn3)CC2)nc(N2CCN(C(=O)[C@H](CCC(=O)O)n3cc(C(N)[C@H](C)CC)nn3)CC2)n1 (some centres not stated)	35µM*	35µM*	33%	-128%[59 µM]	-17%
CCOC(=O)N1CCC(NCCNC(=O)c2ccc(Cl)cc2)CC1	2.8µM*	?	-38%	6.3µM*	7%
O=C(Nc1sc2c(c1C(=O)NCc1ccco1)CCCC2)c1cc(=O)c2ccccc2o1	-17%	-17%	13%	1%[59 µM]	nt
CCc1[nH]nc(C(=O)N2CCCC(N3CCN(c4ccccc4C)CC3)C2)c1C (configuration not stated)	-10%	-20%	23%	14%	nt
CC(=O)c1c(C)n(-c2ccc(Cl)cc2)c2ccc(O)cc12	-8%	2%	-1%	?	nt
C=CC[C@H]1Cc2c(cccc2[N+](=O)[O-])[C@H](CC=C)N1	-31%	40µM*	26%	-10%[59 µM]	nt
CCC(CC)CN1CCN=C1Nc1ccccc1	-11%	-3%	22%	-3%[2.33 µM]	2%
c1ccc(-c2nc3ccccn3c2NCc2ccc3c(c2)OCO3)cc1	?	?	-18%	?	-7%
C(=N\N1CCOCC1)/c1nc(-c2ccccc2)n2ccccc12	-30%	?	6%	18µM*	-11%
COc1ccccc1-c1c(C)nn2c(-c3ccccc3)cc(-c3ccccc3)nc12	3%	2%	40%	6%[59 µM]	nt
COc1ccc(CN2CCN(C(=O)c3ccccc3F)CC2)c(OC)c1OC	1.8µM*	nt	?	nt	nt
CCOc1ccccc1Oc1coc2cc(OCC(=O)O)ccc2c1=O	-15%	-32%	-21%	14µM*	?
COc1ccc(Cl)c2sc(N(CCN(C)C)C(=O)CCS(=O)(=O)c3ccc(C)cc3)nc12	-25%	-9%	2%	10µM*	0%
CN1CCc2c(sc(NC(=O)c3cc4cc([N+](=O)[O-])ccc4s3)c2C(N)=O)C1	nt	?	nt	25µM*	nt
O=C(NC(Cc1ccccc1)C(=O)NC(Cc1ccccc1)C(=O)O)c1ccccc1 (configuration not stated)	-5%[57.1 µM]	?	12%	28µM*	1%
COc1ccc(Oc2ncc3nc(-c4ccc(OC)cc4)c(=O)n(C4CC4)c3n2)cc1	nt	nt	nt	2%[0.501 µM]	nt
O=C(CN1C(=O)NC2(CCCc3ccccc32)C1=O)NCC(F)(F)F (configuration not stated)	?	3%	-13%	16%	nt
COc1cc([C@@H]2OC[C@@H]3[C@H]2CO[C@@H]3c2ccc3c(c2)OCO3)ccc1O	-21%	nt	32%	nt	-1%
N#Cc1c(NC(=O)CSc2nnnn2C2CCCCC2)sc2c1CCCC2	-14%	-5%	11%	5%	4%
Cc1ccc(CCC(=O)NCc2ccccc2)o1	-21%	-5%	32%	79µM*	-15%
O=c1c(-c2cc(F)cc(F)c2)nc2cnc(N3CCNCC3)nc2n1Cc1cccs1	nt	nt	nt	9%[12.7 µM]	nt
SMILES	JMJD2A Tudor	BAZ2B block	HP1b chromo inh	G9a block	L3MBTL1 block
Cc1ccc(CSc2nnc(-c3ccccn3)n2C)cc1	-33%	?	38%	-2%[59 µM]	0%
CCCc1nnc(SCc2ccc(OC)cc2)n1N	14µM*	4%	?	-27%[12.7 µM]	nt
CC(Oc1ccccc1)C(=O)Nc1nnc2n1CCS2 (configuration not stated)	28µM*	20µM*	-5%[57 µM]	1.6µM*	nt
Cc1cc(N2C(=O)C(O)=C(C(=O)c3cc4ccccc4o3)C2c2cccc(Br)c2)no1 (configuration not stated)	?	?	-14%[57 µM]	9%[0.0925 µM]	nt
CC1=NN(C(=O)c2ccncc2)C(=O)C1N=Nc1ccc2ccccc2c1 (configuration not stated)	?	nt	25µM*	nt	nt
CCOC(=O)c1cnc2ccc(OCC)cc2c1N1CCN(c2ccccc2OC)CC1	-32%[57.1 µM]	?	22%	-21%	nt
Cc1nc(CC(=O)Nc2cccc(C)c2C)cs1	-17%	0%	26%	2%[59 µM]	nt
CCN=C1NN=C(c2cc(C)n(CCc3ccccc3)c2C)CS1	56µM*	-38%	?	?	nt
COc1cc(C(C(=O)NC2CCCCC2)N(Cc2cccs2)C(=O)Cc2c[nH]c3ccccc23)cc(OC)c1OC (configuration not stated)	-14%	-2%	17%	11%	-6%
Cn1c(SCc2cccc3ccccc23)nnc1-c1ccco1	-8%	-27%	13%	16µM*	-10%
COc1ccc(NC(=O)CSc2nc3c(c(=O)n2-c2ccc(F)cc2)SCC3)cc1	-30%	0%	23%	-16%[59 µM]	-12%
COc1ccc(-c2nc(C#N)c(N3CCCCCC3)o2)cc1	?	28µM*	-28%	?	?
CCOc1ccccc1-n1c(N)c(C(N)=O)sc1=S	-19%	-37%	-34%	35µM*	-10%
O=C(COc1ccc(F)cc1)OCc1cc(=O)n2nc(C3CCCCC3)sc2n1	-10%	-10%	15%	10%[59 µM]	nt
CN(CC(=O)Nc1ccc(Cl)c(Cl)c1)C1CCCCC1	22µM*	-28%	?	22µM*	10%
COc1cccc(/C=C2\SC(=S)N(NS(=O)(=O)c3ccc(C)cc3)C2=O)c1OC	nt	?	nt	18%[0.501 µM]	nt
Cc1ccc(NC(=O)C2CCCN(c3nnc(-n4c(C)ccc4C)s3)C2)c(C)c1 (configuration not stated)	-28%	-12%	46%	18%[59 µM]	nt
FC(F)(F)c1ccc(Cl)c(-n2c(-c3ccco3)n[nH]c2=S)c1	?	-13%	50%	10µM*	nt
O=C(COc1cccc2ccccc12)NNC(=O)Nc1ccccc1	-23%	-26%	29%	?	-7%
COc1ccc(N2CCN(CCCNC(=O)C(=O)c3c[nH]c4ccccc34)CC2)cc1	28µM*	14µM*	50µM*	40µM*	nt
CCNC(=S)NNC(=O)c1cc(-c2cccc(OC)c2)nc2ccccc12	0%	-29%	34%	40µM*	-1%
c1ccc(-c2cc(-c3ccccc3)c3c(n2)-c2ccccc2OC3)cc1	41%	-2%	50%	26%[59 µM]	nt

Screening results (PubChem)
